According to PubChem BioAssay AID1159569 (Broad Institute, 2015):
Potency and affinity values are given separately. Inconclusive results are not listed. Entries that show only a call come without a potency. Activity calls are given as the source filed them. How the calls were made is not given here.

Experiment: toxicity to human HepG2 hepatoma cells – cell-based, plate reader, dry powder samples, cytotoxicity control, dose response (AID 1159569)
Conditions: HepG2 cytotoxicity counterscreen; series mostly up to 50 µM

With `OC[C@H]1Nc2ccc(C#Cc3cccnc3)cc2[C@H]2NCC[C@H]21` as the compound, how does the outcome read?
The outcome was “inactive”.
